Measurements reported in PubChem BioAssay (NCI).
This is part of a sample that, as a whole, favours compounds with a hit. Of some 79,000 tested, about 15% had one in any assay. Values without a mark were called inactive. The source made the active and inactive calls. Rule as the data show it: active = growth inhibition above about 70%; inactive = the rest.

Experiment: NCI Yeast Anticancer Drug Screen. Data for the cln2 rad14 strain (AID 165);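 also: 0% = growth equal to vehicle treated cultures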
Settings: S. cerevisiae cln2 rad14 strain, at 50.0 µM, stronger effect = higher value
Outline: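 Yeast carrying cln2 and rad14 alterations (cell cycle control and DNA damage repair) were exposed to compounds. Growth inhibition was measured against vehicle-treated controls.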

Question: With `CC(O)C1CC1` (stereo not drawn) as the molecule, how does the growth inhibition read?
Answer: Its growth inhibition is 1.65%.

Question: For `CCOC(=O)CCC(NC(=O)c1ccc(Nc2nc3ccccc3nc2C(=O)OCC)cc1)C(=O)OCC` (stereo not drawn), which growth inhibition is on record?
Answer: Its growth inhibition is 15.4%.

Question: With `CC(C)C(=O)Nc1ccccc1-c1ccccc1` as the molecule, how does the growth inhibition read?
Answer: The growth inhibition was -1.4%.

Question: For `O=S(=O)(NCCNS(=O)(=O)c1ccccc1)c1ccccc1`, which growth inhibition is on record?
Answer: Its growth inhibition is -44.5%.

Question: With `Nc1cc(=S)nc(N)[nH]1` as the molecule, how does the growth inhibition read?
Answer: The growth inhibition was 9.55%.

Question: For `CC[N+](C)(CC)c1cccc(OC(=O)Nc2ccc(OC)cc2)c1`, which growth inhibition is on record?
Answer: Its growth inhibition is -5.7%.

Question: Which growth inhibition does the source give for `CC(=O)Nc1nc2nccn2c(=O)[nH]1` here?
Answer: Its growth inhibition is -28.3%.

Question: With `O=S1(=O)C=Cc2ccccc2CC1` as the molecule, how does the growth inhibition read?
Answer: The growth inhibition was -10.8%.

Question: For `C=CCOC(=O)/C=C\C(=O)OCC=C`, which growth inhibition is on record?
Answer: The growth inhibition was -25.3%.

Question: For `COc1ccc(OC)c2cc3c(cc12)C(=O)c1ccccc1C3=O`, which growth inhibition is on record?
Answer: Its growth inhibition is 90.7% (active).

Question: Which growth inhibition does the source give for `Nc1ccc(S(=O)(=O)CC(=O)N2CCOCC2)cc1` here?
Answer: The growth inhibition was 17.9%.

Question: For `Cc1cc(N(CCC#N)CCC#N)ccc1/C=C(\N=[N+]=[N-])C(=O)NC(=O)COc1ccccc1`, which growth inhibition is on record?
Answer: Its growth inhibition is 11.9%.

Question: For `O=c1[nH]c2cc(Cl)ccc2nc1/C=C(\O)c1cccc2ccccc12`, which growth inhibition is on record?
Answer: The growth inhibition was 17%.

Question: With `Cc1cccnc1Nc1ncccc1C` as the molecule, how does the growth inhibition read?
Answer: The growth inhibition was 14.3%.

Question: Which growth inhibition does the source give for `C[N+]([O-])=C(c1ccccc1)c1ccccc1` here?
Answer: The growth inhibition was 4.5%.

Question: Which growth inhibition does the source give for `Cc1c(C2CCSc3ccccc3N2)sc2ccccc12` (stereo not drawn) here?
Answer: Its growth inhibition is 14.6%.

Question: For `CCOC(=O)c1[nH]c(Cc2[nH]c(Cc3[nH]c(C(=O)OCC)c(C)c3C(=O)OCC)c(C(=O)OCC)c2C)c(C(=O)OCC)c1C`, which growth inhibition is on record?
Answer: The growth inhibition was 37.5%.

Question: For `Cc1ccc(-c2cc(=O)c3cc(C)c(C)c(C(=O)O)c3o2)cc1C`, which growth inhibition is on record?
Answer: The growth inhibition was 23.5%.
